Measurements taken from PubChem BioAssay (Tox21).
Records with an inconclusive call do not appear. A number with no mark means an inactive call. Calls come from the whole dose curve; as a rule, active = well fitted activation curve with a large enough effect in the signal ratio in the repeat runs (not every such curve was filed as active); inconclusive = weak or mixed curves; inactive = flat fitted curve, though single readings scatter; the % refers to the signal ratio.

Experiment: qHTS assay to identify small molecule agonists of H2AX (AID 1224845)
Conditions: CHO-K1 phospho-H2AX Ser139 HTRF, 3 h; series mostly up to 154 µM; activation (H2AX phosphorylation): at the top concentration
Outline: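 Wild-type CHO-K1 cells plated overnight, then exposed 3 hr at 37C to compounds at 15 concentrations (0.76% DMSO). Lysed, then HTRF anti-pH2AX(S139)-cryptate/anti-H2AX-d2 detection after 24 hr at room temperature; emissions 665 and 620 nm.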
% is set by controls: 0 for no effect and ±100 for the full control effect.

Going from `O=C1[C@@H]2[C@H]3CC[C@H](C3)[C@@H]2C(=O)N1CCCCN1CCN(c2ncccn2)CC1` to `COc1cc(C(C)=O)ccc1OCCCN1CCC(c2noc3cc(F)ccc23)CC1`, the “activation (H2AX phosphorylation)” value falls from -2.71% [at 70.9 µM] to -8.29% [at 70.9 µM].

Compared with `O=C(NC(Cc1cc(=O)[nH]c2ccccc12)C(=O)O)c1ccc(Cl)cc1` (stereo not drawn), `O=C(O)CCC(=O)c1ccc(-c2ccccc2)cc1` is higher in “activation (H2AX phosphorylation)” value: -0.171% [at 70.9 µM] for the first, 0.741% [at 70.9 µM] for the second.

Compared with `CSCC[C@H](NC(=O)[C@H](Cc1c[nH]c2ccccc12)NC(=O)CCNC(=O)OC(C)(C)C)C(=O)N[C@@H](CC(=O)O)C(=O)N[C@@H](Cc1ccccc1)C(N)=O`, `O=C(O)CNC(=O)c1ccccc1I` is higher in “activation (H2AX phosphorylation)” value: -3.62% [at 70.9 µM] for the first, 1.1% [at 70.9 µM] for the second.

Compared with `CCOc1ncc(F)c(=O)[nH]1`, `COC(=O)Nc1nc2ccc(C(=O)C3CC3)cc2[nH]1` is lower in “activation (H2AX phosphorylation)” value: -0.409% [at 70.9 µM] for the first, -0.875% [at 70.9 µM] for the second.

Going from `CC(C)(C(=O)c1cccnc1)c1cccnc1` to `Cc1ccc(S(=O)(=O)NC(=O)NC2CCCCC2)cc1`, the “activation (H2AX phosphorylation)” value falls from 1.3% [at 70.9 µM] to 0.29% [at 70.9 µM].

Going from `FC(F)(F)C(F)(F)C(F)(F)C(F)(F)CCI` to `O=c1[nH]c2cc(C(F)(F)F)c(N3CCOCC3)cc2n(CP(=O)(O)O)c1=O`, the “activation (H2AX phosphorylation)” value falls from -1.55% [at 70.9 µM] to -1.67% [at 70.9 µM].

Compared with `CCCCCCCC/C=C/C(=O)O`, `CCCCC[C@H](O)/C=C/[C@H]1[C@H](O)CC(=O)[C@@H]1C/C=C\CCCC(=O)O` is higher in “activation (H2AX phosphorylation)” value: -0.996% [at 70.9 µM] for the first, -0.658% [at 70.9 µM] for the second.

Going from `COc1ccc(CCN(C)CCCN2CCc3cc(OC)c(OC)cc3CC2=O)cc1OC` to `CC[C@H]1OC(=O)[C@H](C)[C@@H](O[C@H]2C[C@@](C)(OC)[C@@H](O)[C@H](C)O2)[C@H](C)[C@@H](O[C@@H]2O[C@H](C)C[C@H](N(C)C)[C@H]2O)[C@](C)(O)C[C@@H](C)CN(C)[C@H](C)[C@@H](O)[C@]1(C)O`, the “activation (H2AX phosphorylation)” value rises from -0.164% [at 70.9 µM] to 0.389% [at 70.9 µM].

Going from `Cc1ccc2c(c1)CCCN2` to `Cc1ccc(N(CCO)CCO)cc1`, the “activation (H2AX phosphorylation)” value rises from -0.775% to 0.343%.

Compared with `CC(C)(C)C1(CCc2ccc(Cl)cc2)CO1` (stereo not drawn), `CC(C)(O)CCc1ccccc1` is lower in “activation (H2AX phosphorylation)” value: 3.18% for the first, -1.54% for the second.

First: O=CNNC=O
Second: O=S(=O)(O)CO
The “activation (H2AX phosphorylation)” value of the first is lower: -0.898% for the first, 0.634% for the second.

Going from `O=C(O)CO` to `CCOC(=O)C(C)O` (stereo not drawn), the “activation (H2AX phosphorylation)” value falls from 2.72% to 0.276%.

First: Cc1cc(CCC(=O)OCCOCCOCCOC(=O)CCc2cc(C)c(O)c(C(C)(C)C)c2)cc(C(C)(C)C)c1O
Second: CCCCCCOC(=O)CCCCC
The “activation (H2AX phosphorylation)” value of the first is lower: -1.91% for the first, 0.504% for the second.

Going from `Nc1ccn([C@H]2CS[C@@H](CO)O2)c(=O)n1` to `Nc1nc(-c2ccc([N+](=O)[O-])cc2)cs1`, the “activation (H2AX phosphorylation)” value falls from 0.255% to -2.64%.

Going from `C[C@@H]1C[C@H]2[C@@H]3CCC4=CC(=O)C=C[C@]4(C)[C@@]3(F)[C@@H](O)C[C@]2(C)[C@@]1(O)C(=O)COP(=O)(O)O` to `CCCC(=O)OC(=O)CCC`, the “activation (H2AX phosphorylation)” value rises from -3.08% to -0.756%.

Going from `CCC(CO)(CO)CO` to `CCCCCCC(CO)CCCC` (stereo not drawn), the “activation (H2AX phosphorylation)” value falls from 1.04% to -0.327%.

First: C=CCOC(=O)COCCC(C)C
Second: NC(=O)CCCCC(N)=O
The “activation (H2AX phosphorylation)” value of the first is lower: -0.222% for the first, 0.241% for the second.

Going from `COC(OC)OC` to `CCCCCCCCCCCCCCCC(=O)OCC`, the “activation (H2AX phosphorylation)” value falls from 1.76% to -1.33%.

Compared with `CCCCCCCCCCCCCCN(C)C`, `CCCCCCCCCCCCCOC(=O)CCSCCC(=O)OCCCCCCCCCCCCC` is higher in activation (H2AX phosphorylation): 0.821% [at 31.6 µM] for the first, 0.898% [at 31.6 µM] for the second.

`CCC(Cl)CC(Cl)C(Cl)C(Cl)C(Cl)C(C)Cl` (stereo not drawn) showed an activation (H2AX phosphorylation) of -1.57% [at 31.6 µM].

Experiment: qHTS assay to identify small molecule agonists of the hypoxia (HIF-1) signaling pathway (AID 1224846)
Conditions: HRE-bla ME-180 cells, beta-lactamase ratio, 17 h; series mostly up to 76.8 µM; activation: at the top concentration
Outline: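 A low-serum medium (0.5% dialyzed FBS) holding 2,000 HRE-bla ME-180 cells per well is preincubated for 5 hrs, dosed with compounds by pintool, and kept a further 17 hrs at 37C, 5% CO2 before CCF4-AM FRET detection of beta-lactamase.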

Compared with `O=C1[C@@H]2[C@H]3CC[C@H](C3)[C@@H]2C(=O)N1CCCCN1CCN(c2ncccn2)CC1`, `COc1cc(C(C)=O)ccc1OCCCN1CCC(c2noc3cc(F)ccc23)CC1` is higher in “activation” value: -1.53% [at 35.5 µM] for the first, 1.52% [at 35.5 µM] for the second.

First: O=C(NC(Cc1cc(=O)[nH]c2ccccc12)C(=O)O)c1ccc(Cl)cc1 (stereo not drawn)
Second: O=C(O)CCC(=O)c1ccc(-c2ccccc2)cc1
The “activation” value of the first is lower: -0.808% [at 35.5 µM] for the first, -0.596% [at 35.5 µM] for the second.

First: CSCC[C@H](NC(=O)[C@H](Cc1c[nH]c2ccccc12)NC(=O)CCNC(=O)OC(C)(C)C)C(=O)N[C@@H](CC(=O)O)C(=O)N[C@@H](Cc1ccccc1)C(N)=O
Second: O=C(O)CNC(=O)c1ccccc1I
The “activation” value of the first is lower: -0.781% [at 35.5 µM] for the first, -0.655% [at 35.5 µM] for the second.

First: CCOc1ncc(F)c(=O)[nH]1
Second: COC(=O)Nc1nc2ccc(C(=O)C3CC3)cc2[nH]1
The “activation” value of the first is lower: -1.05% [at 35.5 µM] for the first, -0.785% [at 35.5 µM] for the second.

Going from `CC(C)(C(=O)c1cccnc1)c1cccnc1` to `Cc1ccc(S(=O)(=O)NC(=O)NC2CCCCC2)cc1`, the “activation” value falls from -0.65% [at 35.5 µM] to -1.21% [at 35.5 µM].

Going from `FC(F)(F)C(F)(F)C(F)(F)C(F)(F)CCI` to `O=c1[nH]c2cc(C(F)(F)F)c(N3CCOCC3)cc2n(CP(=O)(O)O)c1=O`, the “activation” value rises from -0.0991% [at 35.5 µM] to -0.0198% [at 35.5 µM].

Compared with `CCCCCCCC/C=C/C(=O)O`, `CCCCC[C@H](O)/C=C/[C@H]1[C@H](O)CC(=O)[C@@H]1C/C=C\CCCC(=O)O` is lower in “activation” value: 0.986% [at 35.5 µM] for the first, -1.49% [at 35.5 µM] for the second.

Compared with `COc1ccc(CCN(C)CCCN2CCc3cc(OC)c(OC)cc3CC2=O)cc1OC`, `CC[C@H]1OC(=O)[C@H](C)[C@@H](O[C@H]2C[C@@](C)(OC)[C@@H](O)[C@H](C)O2)[C@H](C)[C@@H](O[C@@H]2O[C@H](C)C[C@H](N(C)C)[C@H]2O)[C@](C)(O)C[C@@H](C)CN(C)[C@H](C)[C@@H](O)[C@]1(C)O` is higher in “activation” value: -0.633% [at 35.5 µM] for the first, 0.0138% [at 35.5 µM] for the second.

Compared with `Cc1ccc2c(c1)CCCN2`, `Cc1ccc(N(CCO)CCO)cc1` is lower in “activation” value: 0.0343% for the first, -1.66% for the second.

Compared with `CC(C)(C)C1(CCc2ccc(Cl)cc2)CO1` (stereo not drawn), `CC(C)(O)CCc1ccccc1` is higher in “activation” value: -0.679% for the first, -0.0607% for the second.

Compared with `O=CNNC=O`, `O=S(=O)(O)CO` is lower in “activation” value: 0.0262% for the first, -1.52% for the second.

First: O=C(O)CO
Second: CCOC(=O)C(C)O (stereo not drawn)
The “activation” value of the first is higher: 1.13% for the first, 0.0057% for the second.

First: Cc1cc(CCC(=O)OCCOCCOCCOC(=O)CCc2cc(C)c(O)c(C(C)(C)C)c2)cc(C(C)(C)C)c1O
Second: CCCCCCOC(=O)CCCCC
The “activation” value of the first is higher: -0.0035% for the first, -0.183% for the second.

First: Nc1ccn([C@H]2CS[C@@H](CO)O2)c(=O)n1
Second: Nc1nc(-c2ccc([N+](=O)[O-])cc2)cs1
The “activation” value of the first is lower: -1.48% for the first, -1.32% for the second.

First: C[C@@H]1C[C@H]2[C@@H]3CCC4=CC(=O)C=C[C@]4(C)[C@@]3(F)[C@@H](O)C[C@]2(C)[C@@]1(O)C(=O)COP(=O)(O)O
Second: CCCC(=O)OC(=O)CCC
The “activation” value of the first is lower: -0.709% for the first, -0.268% for the second.

First: CCC(CO)(CO)CO
Second: CCCCCCC(CO)CCCC (stereo not drawn)
The “activation” value of the first is higher: 0.0605% for the first, 0.0309% for the second.

Compared with `C=CCOC(=O)COCCC(C)C`, `NC(=O)CCCCC(N)=O` is higher in “activation” value: -1.06% for the first, -0.565% for the second.

Compared with `COC(OC)OC`, `CCCCCCCCCCCCCCCC(=O)OCC` is lower in “activation” value: -0.505% for the first, -1.13% for the second.

Going from `CCCCCCCCCCCCCCN(C)C` to `CCCCCCCCCCCCCOC(=O)CCSCCC(=O)OCCCCCCCCCCCCC`, the activation rises from -0.0233% [at 15.8 µM] to 0.146% [at 15.8 µM].

With `CCC(Cl)CC(Cl)C(Cl)C(Cl)C(Cl)C(C)Cl` (stereo not drawn) the activation was 0.0674% [at 15.8 µM].
